# Test results published in the supplement of paper PMC10849652.
# About 7,900 targets were measured; listed, in parts, are those with a hit and a random draw of the rest. About 0.6% of all pairs of compound and target were hits. Values without a mark were called inactive.
# Tests used:
# Test in all cases: log2 fold change, soluble protein after heating vs DMSO (PISA); higher = thermal stabilisation; K562 cells, 10 uM, 30 min; active = over 0.2 and 3.5 SD of the protein, either way, in both replicates (recomputed)
# bafetinib = compound: Cc1ccc(NC(=O)c2ccc(CN3CC[C@H](N(C)C)C3)c(C(F)(F)F)c2)cc1Nc1nccc(-c2cncnc2)n1 [bafetinib]
# Summary of the method: (§1)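 Thermal stability values are relative to control samples and come from duplicates. They are expressed as log2 fold changes. For measurement, K562 cells (2×10^6 cells/mL) received 10 μM compound for 30 min, and aliquots were heated for 3 min over 48°C-58°C, pooled, and extracted at 4°C in PBS with 0.5% NP-40. Soluble protein, the supernatant after 21,000xg for 90 min, was quantified by TMTpro 16plex LC-MS/MS with equalised channel sums.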
# [1] = compound: Cc1cccc(CC(=O)N2CCc3c2ccc(-c2cn(C)c4ncnc(N)c24)c3F)n1
# Summary of the method: as §1
# nilotinib = compound: Cc1cn(-c2cc(NC(=O)c3ccc(C)c(Nc4nccc(-c5cccnc5)n4)c3)cc(C(F)(F)F)c2)cn1 [nilotinib]
# Summary of the method: as §1
# [2] = compound: Cc1nc(Nc2n[nH]c3c2CN(C(=O)N[C@H](CN(C)C)c2ccccc2)C3(C)C)c2sccc2n1
# Summary of the method: as §1
# dasatinib = compound: Cc1nc(Nc2ncc(C(=O)Nc3c(C)cccc3Cl)s2)cc(N2CCN(CCO)CC2)n1 [dasatinib]
# Summary of the method: as §1
# [3] = compound: Cc1ncc(-c2ccnc(Nc3ccc(S(C)(=O)=O)cc3)n2)n1C(C)C
# Summary of the method: as §1
# [4] = compound: Cn1cc(-c2ccc3c(c2)CCN3C(=O)Cc2cccc(C(F)(F)F)c2)c2c(N)ncnc21
# Summary of the method: as §1
# [5] = compound: Cn1cc(-c2ccc3nnc(C(F)(F)c4ccc5ncccc5c4)n3n2)cn1
# Summary of the method: as §1
# tipifarnib = compound: Cn1cncc1[C@@](N)(c1ccc(Cl)cc1)c1ccc2c(c1)c(-c1cccc(Cl)c1)cc(=O)n2C [tipifarnib]
# Summary of the method: as §1
# mubritinib = compound: FC(F)(F)c1ccc(/C=C/c2nc(COc3ccc(CCCCn4ccnn4)cc3)co2)cc1 [mubritinib]
# Summary of the method: as §1
# Sequence of UniProt Q14203 (Q14203 whole entry, looked up): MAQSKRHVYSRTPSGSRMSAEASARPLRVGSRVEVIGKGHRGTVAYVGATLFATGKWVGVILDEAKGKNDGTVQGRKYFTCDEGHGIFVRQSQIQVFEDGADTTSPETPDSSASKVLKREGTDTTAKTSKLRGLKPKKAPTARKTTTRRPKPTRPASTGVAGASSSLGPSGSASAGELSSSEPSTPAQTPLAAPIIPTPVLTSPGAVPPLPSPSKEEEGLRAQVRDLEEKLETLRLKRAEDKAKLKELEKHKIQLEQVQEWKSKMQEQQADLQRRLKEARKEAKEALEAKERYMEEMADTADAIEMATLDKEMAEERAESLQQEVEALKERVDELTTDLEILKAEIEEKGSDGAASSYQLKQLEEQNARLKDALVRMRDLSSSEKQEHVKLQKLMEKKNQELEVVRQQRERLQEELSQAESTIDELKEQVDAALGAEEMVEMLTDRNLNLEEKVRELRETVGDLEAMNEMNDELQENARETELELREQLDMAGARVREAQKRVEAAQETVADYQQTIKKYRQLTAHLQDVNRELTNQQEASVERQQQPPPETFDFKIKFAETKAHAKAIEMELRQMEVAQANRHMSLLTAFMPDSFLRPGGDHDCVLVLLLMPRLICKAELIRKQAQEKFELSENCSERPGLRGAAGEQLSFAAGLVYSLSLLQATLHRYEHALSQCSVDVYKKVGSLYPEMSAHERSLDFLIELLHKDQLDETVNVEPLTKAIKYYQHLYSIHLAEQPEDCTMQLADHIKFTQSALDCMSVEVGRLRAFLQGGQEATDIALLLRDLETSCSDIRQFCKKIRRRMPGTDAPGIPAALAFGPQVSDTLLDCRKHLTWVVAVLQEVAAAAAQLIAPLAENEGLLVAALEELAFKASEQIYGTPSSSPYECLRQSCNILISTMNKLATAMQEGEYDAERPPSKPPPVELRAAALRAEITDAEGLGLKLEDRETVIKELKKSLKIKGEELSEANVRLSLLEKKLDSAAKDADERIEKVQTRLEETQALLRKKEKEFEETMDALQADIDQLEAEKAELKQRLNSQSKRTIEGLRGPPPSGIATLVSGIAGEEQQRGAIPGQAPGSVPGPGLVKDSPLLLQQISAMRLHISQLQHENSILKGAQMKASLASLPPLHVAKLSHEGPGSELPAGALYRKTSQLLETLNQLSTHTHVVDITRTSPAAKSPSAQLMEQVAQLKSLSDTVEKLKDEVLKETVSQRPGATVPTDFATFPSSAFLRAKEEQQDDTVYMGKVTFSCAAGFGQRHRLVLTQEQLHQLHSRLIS
# Sequence of UniProt Q99848 (Q99848 whole entry, looked up): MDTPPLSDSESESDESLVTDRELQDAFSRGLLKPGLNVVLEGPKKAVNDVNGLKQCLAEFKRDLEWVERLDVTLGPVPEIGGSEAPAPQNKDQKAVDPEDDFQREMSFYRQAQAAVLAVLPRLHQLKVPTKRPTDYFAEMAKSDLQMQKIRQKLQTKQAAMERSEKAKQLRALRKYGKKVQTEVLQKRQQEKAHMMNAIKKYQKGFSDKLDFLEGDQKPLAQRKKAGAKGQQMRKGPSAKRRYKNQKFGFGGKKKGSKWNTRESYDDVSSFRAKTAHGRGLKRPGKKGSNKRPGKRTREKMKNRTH
# Sequence of UniProt P07711 (P07711 whole entry, looked up): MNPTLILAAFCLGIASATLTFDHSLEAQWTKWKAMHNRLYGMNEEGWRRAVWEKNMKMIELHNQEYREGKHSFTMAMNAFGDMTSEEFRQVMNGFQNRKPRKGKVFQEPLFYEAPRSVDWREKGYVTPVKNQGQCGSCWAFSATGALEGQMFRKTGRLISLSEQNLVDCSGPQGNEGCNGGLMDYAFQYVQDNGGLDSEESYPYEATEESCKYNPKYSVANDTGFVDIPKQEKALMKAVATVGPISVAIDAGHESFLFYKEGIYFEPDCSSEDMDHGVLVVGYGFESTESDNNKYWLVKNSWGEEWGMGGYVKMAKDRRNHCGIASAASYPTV
# Sequence of UniProt Q9UBQ6 (Q9UBQ6 whole entry, looked up): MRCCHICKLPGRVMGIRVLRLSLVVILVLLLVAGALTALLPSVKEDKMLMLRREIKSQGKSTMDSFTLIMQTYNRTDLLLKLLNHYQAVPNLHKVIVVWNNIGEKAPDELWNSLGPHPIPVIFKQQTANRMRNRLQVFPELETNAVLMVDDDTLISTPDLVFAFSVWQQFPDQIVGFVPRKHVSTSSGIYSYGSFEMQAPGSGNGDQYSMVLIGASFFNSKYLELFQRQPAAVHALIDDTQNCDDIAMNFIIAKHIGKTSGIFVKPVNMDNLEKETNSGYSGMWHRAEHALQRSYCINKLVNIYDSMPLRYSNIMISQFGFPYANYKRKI
# Sequence of UniProt Q9BW60 (Q9BW60 whole entry, looked up): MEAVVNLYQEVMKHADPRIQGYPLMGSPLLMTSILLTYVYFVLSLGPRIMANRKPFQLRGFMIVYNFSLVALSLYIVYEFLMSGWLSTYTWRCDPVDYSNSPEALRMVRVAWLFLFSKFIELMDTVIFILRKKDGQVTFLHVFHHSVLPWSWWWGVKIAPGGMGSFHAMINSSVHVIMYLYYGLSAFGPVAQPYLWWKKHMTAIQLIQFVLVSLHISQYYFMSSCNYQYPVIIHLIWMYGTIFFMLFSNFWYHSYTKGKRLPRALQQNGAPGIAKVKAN
# Sequence of UniProt Q9UK59 (Q9UK59 whole entry, looked up): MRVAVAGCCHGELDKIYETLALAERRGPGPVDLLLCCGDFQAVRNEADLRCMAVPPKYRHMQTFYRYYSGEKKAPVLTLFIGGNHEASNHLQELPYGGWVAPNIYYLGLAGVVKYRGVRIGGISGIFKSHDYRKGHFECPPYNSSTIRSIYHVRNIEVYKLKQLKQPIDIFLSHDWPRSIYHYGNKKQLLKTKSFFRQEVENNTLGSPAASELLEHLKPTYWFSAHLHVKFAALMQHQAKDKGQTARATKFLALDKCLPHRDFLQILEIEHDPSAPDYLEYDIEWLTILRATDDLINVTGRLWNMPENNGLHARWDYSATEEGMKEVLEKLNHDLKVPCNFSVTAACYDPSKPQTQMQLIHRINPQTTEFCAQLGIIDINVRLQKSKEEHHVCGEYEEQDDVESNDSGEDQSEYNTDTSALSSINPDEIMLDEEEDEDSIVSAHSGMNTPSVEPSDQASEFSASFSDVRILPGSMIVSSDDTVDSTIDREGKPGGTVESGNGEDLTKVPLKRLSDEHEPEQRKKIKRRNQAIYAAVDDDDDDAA
# Sequence of UniProt Q9NXF7 (Q9NXF7 whole entry, looked up): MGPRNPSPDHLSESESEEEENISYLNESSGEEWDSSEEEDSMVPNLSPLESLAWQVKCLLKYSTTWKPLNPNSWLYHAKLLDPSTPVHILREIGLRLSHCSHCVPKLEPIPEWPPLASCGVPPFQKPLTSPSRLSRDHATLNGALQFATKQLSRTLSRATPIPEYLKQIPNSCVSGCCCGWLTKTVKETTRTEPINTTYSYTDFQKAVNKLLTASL
# Sequence of UniProt Q9C073 (Q9C073 whole entry, looked up): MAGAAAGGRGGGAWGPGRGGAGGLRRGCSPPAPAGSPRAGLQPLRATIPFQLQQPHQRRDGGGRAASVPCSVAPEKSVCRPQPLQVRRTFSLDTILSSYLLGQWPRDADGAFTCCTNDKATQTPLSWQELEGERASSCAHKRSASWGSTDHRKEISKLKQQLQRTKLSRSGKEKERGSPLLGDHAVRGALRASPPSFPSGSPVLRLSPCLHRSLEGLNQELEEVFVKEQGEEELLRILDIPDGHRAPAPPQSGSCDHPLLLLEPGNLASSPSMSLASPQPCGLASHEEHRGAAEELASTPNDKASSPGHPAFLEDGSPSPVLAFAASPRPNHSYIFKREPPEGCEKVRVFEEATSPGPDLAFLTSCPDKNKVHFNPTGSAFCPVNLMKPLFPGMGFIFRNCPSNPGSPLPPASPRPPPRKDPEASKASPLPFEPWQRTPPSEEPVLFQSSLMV
# Sequence of UniProt Q15369 (Q15369 whole entry, looked up): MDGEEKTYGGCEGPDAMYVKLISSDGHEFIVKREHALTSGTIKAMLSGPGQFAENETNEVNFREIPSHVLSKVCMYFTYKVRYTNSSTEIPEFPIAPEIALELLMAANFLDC
# Sequence of UniProt Q7Z2Z2 (Q7Z2Z2 whole entry, looked up): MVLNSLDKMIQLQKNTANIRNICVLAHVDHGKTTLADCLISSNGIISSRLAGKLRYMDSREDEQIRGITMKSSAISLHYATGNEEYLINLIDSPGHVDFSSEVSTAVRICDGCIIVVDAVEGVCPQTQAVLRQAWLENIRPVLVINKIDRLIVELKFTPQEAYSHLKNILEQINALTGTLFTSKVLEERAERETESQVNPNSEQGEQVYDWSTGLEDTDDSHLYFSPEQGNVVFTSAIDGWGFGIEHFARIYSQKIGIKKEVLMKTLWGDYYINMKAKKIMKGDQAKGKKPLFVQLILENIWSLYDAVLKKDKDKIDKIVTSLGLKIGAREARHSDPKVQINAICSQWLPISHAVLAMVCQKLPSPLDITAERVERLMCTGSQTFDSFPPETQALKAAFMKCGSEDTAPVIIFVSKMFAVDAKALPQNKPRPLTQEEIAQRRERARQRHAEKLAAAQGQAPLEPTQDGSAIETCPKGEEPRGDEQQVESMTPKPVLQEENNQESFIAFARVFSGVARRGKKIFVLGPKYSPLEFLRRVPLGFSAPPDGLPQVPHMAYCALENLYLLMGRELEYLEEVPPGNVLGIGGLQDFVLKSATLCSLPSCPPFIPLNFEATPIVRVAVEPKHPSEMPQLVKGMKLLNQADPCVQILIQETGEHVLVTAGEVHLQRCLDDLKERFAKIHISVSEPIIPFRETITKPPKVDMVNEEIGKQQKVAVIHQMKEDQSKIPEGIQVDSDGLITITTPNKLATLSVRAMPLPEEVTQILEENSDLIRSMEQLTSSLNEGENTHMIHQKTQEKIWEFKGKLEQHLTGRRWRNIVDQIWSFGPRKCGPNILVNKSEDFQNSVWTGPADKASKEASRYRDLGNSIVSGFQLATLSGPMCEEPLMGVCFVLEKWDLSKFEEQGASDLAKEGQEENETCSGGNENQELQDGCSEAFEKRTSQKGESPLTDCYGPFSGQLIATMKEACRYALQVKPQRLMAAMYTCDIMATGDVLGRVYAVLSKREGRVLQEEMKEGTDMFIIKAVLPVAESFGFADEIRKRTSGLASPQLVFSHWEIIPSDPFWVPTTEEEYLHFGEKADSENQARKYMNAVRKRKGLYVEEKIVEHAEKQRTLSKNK
Target,log2 fold change (bafetinib),log2 fold change [1],log2 fold change (nilotinib),log2 fold change [2],log2 fold change (dasatinib),log2 fold change [3],log2 fold change [4],log2 fold change [5],log2 fold change (tipifarnib),log2 fold change (mubritinib)
DBR1 (UniProt Q9UK59),-0.001,0.02,-0.023,0.05,0.06,-0.009,0.021,-0.067,0.03,-0.002
ELOC (UniProt Q15369),0.003,0.014,-0.028,0.013,0.032,-0.003,0.116,0.049,-0.027,0.005
DIP2A (UniProt Q14689),-0.005,-0.019,0.005,-0.07,-0.04,0.01,0.043,-0.053,0.02,0.002
EXTL2 (UniProt Q9UBQ6),-0.041,0.021,-0.02,0.006,-0.008,-0.059,-0.039,-0.064,0.014,0.029
CTSL (UniProt P07711),-0.261,-0.046,0.041,0.103,0.14,0.004,0.013,0.045,0.145,-0.006
DCAF16 (UniProt Q9NXF7),-0.051,-0.056,-0.005,-0.004,-0.179,0.005,-0.031,0.091,-0.155,-0.085
DNAH5 (UniProt Q8TE73),-0.065,-0.084,-0.006,0.015,0.085,-0.015,0,-0.06,0.267,0.032
ELOVL5 isoform 2 (UniProt Q9NYP7),-0.166,0.124,-0.182,0.021,-0.147,-0.054,0.063,0.011,-0.204,0.068
DDB1 isoform 2 (UniProt Q16531),-0.286,-0.094,–,–,–,–,–,–,–,–
EBNA1BP2 (UniProt Q99848),0.312,-0.114,0.114,-0.089,0.226,-0.004,-0.499,-0.176,0.134,-0.124
ELOVL1 (UniProt Q9BW60),-0.245,0.12,-0.126,0.024,-0.041,-0.011,0.139,-0.097,-0.093,0.011
CTNNB1 (UniProt P35222),0.026,0.057,-0.056,0.205,-0.149,0.858 (active),-0.004,-0.021,-0.115,0.076
DCTN1 isoform 4 (UniProt Q14203),0.057,0.037,-0.052,-0.052,-0.256,-0.018,0.003,-0.015,-0.054,0.038
FAM117A (UniProt Q9C073),-0.021,0.004,-0.047,-0.083,-0.046,-0.018,0.016,0.032,0.039,0.024
EFL1 (UniProt Q7Z2Z2),-0.043,-0.014,-0.147,-0.052,-0.077,0.003,0.021,0.028,-0.026,-0.109
FADS1 (UniProt F5GYH4),0.034,–,–,–,–,–,–,–,–,–
